The entries come from a sample that favours hits as a whole.
RBX1-CUL1 inh: inhibitors of human ROC1-CUL1 ubiquitin ligase activity. E3 ubiquitin-protein ligase RBX1 (Homo sapiens) + Cullin-1 (Homo sapiens), P62877+Q13616. in vitro K48 di-Ub FRET, acceptor:donor ratio, 45 min. inhibition, % at 10 µM. hit rate 0.6% among 140,000; in the data active = inhibition above about 25%
Hits are given with their value; - = inactive.

SMILES	RBX1-CUL1 inh
COc1cc(/C=C2/C(=O)NN(c3ccc(Cl)cc3)C2=O)ccc1OCc1ccc(F)cc1	-
C=CCN1C(=O)/C(=C\c2c(OCC)ccc3ccccc23)SC1=S	-
COc1ccc(NC(=O)N=C2CN(CC(C)C)C(=O)c3ccccc32)c(OC)c1	-
COc1ccc(/C=c2/sc3n(c2=O)C(c2cccc(F)c2)C2=C(N=3)c3ccccc3CC2)cc1OC (configuration not stated)	-
Cc1ccc(S(=O)(=O)n2nc(C)c(S(=O)(=O)N3CCC(C)CC3)c2C)cc1	-
CC1=C(C#N)C(=O)N(CCO)C(=O)/C1=C\c1ccc(-c2ccccc2)o1	-
COC(=O)c1c(NC(=O)Cn2nc(C(F)(F)F)c(Br)c2C)sc2c1CCCCC2	-
CCC1(CC)OC(C2CCCCC2)Nc2ccccc21 (configuration not stated)	-
COc1ccc2c(c1OC)C(O)OC2C1c2c(cc3c(c2OC)OCO3)CCN1C (configuration not stated)	-
O=C1NN(c2ccccc2)C(=O)/C1=C\c1cc(O)ccc1Br	-
O=C1c2ccccc2C(=O)C(Cl)(Cl)C1(Cl)Cl	-
CNC(=O)c1ccc(C2CCCN2c2cc(C3CCNCC3)ncn2)s1 (configuration not stated)	-
COc1c(I)cc(I)cc1/C=C1/C(=O)NN(c2ccc(Br)cc2)C1=O	44
CC(C)CCCC(C)C1CCC2[C@@H](C(=O)O)C([C@@]3(C)CCC=CC3=O)CC[C@]12C (some centres not stated)	97
COc1cc(CN2CCCC2)ccc1OCC(O)CN1CCCCCCC1 (configuration not stated)	-
Cc1c(Cl)cccc1N1C(=O)/C(=C/c2cccn2-c2cccc(C(=O)O)c2)C(=O)NC1=S	101
Cc1cc(/C=C2/SC(=O)N(CC(=O)Nc3ccccc3F)C2=O)c(C)n1C	-
CCOC(=O)C1=C(C)N=c2s/c(=C\c3cc(Cl)cc(Cl)c3O)c(=O)n2C1c1ccccc1Cl (configuration not stated)	-
Cc1c(C(C)NCc2cccn2-c2nccs2)cnn1-c1cccc(F)c1 (configuration not stated)	-
Cc1ccc(NC(=O)c2sc3ncccc3c2N)cc1C	-
COc1cc(Cl)cc(/C=C2/C(=O)NN(c3ccc(F)c(Cl)c3)C2=O)c1O	94
O=C(NCc1ccon1)c1ccc(OC2CCN(Cc3ccccn3)CC2)cc1	-
N#C/C(=N\Nc1c(Cl)cc(Cl)cc1Cl)C(=O)c1ccc(Cl)cc1	82
CSc1cccc(NC(=O)Cc2cccs2)c1	-
Cc1ccc(NC(=O)c2c(C)nc3sc(C(=O)Nc4ccc(F)cc4)c(N)c3c2-c2ccc(C)o2)c(C)c1	-
SMILES	RBX1-CUL1 inh
CC12C=CC(O1)C1C(=O)N(c3ccc(F)c(Cl)c3)C(=O)C12 (configuration not stated)	-
COc1cccc(CN2CCCC3(CCN(C(=O)c4cnc(C)cn4)C3)C2)c1 (configuration not stated)	-
CC1=NN(c2ccc(F)cc2)C(=O)C1C=Nc1cccc2ccccc12 (configuration not stated)	-
C=CCc1c(C)nc(N2CCN(c3ccccc3OC)CC2)[nH]c1=O	-
Cc1ccc(/C=C\c2ccc3ccccc3c2)cc1	-
CC(C)OC(=O)c1ccc(-c2ccc(/C=C3/C(=O)NN(c4ccccc4)C3=O)o2)cc1	-
N#CC1C(=N)S/C(=C/c2ccco2)C1=N (configuration not stated)	-
O=C1NN(c2ccccc2)C(=O)/C1=C/c1ccccc1OCc1ccc(Cl)c(Cl)c1	-
NCCNC(=O)c1c(NC(=O)c2ccccc2)sc2c1CCCC2	34.1
CC1(C)CC(=O)C2C(C1)OC(=N)C(C#N)C21CCN(C(=O)c2ccccc2)CC1 (configuration not stated)	-
COc1cc(C(C2C(=O)Oc3ccc(C)cc3C2=O)C2C(=O)Oc3ccc(C)cc3C2=O)cc(OC)c1OC (configuration not stated)	-
N#C/C(=N/Nc1ccc(Cl)cc1Cl)C(=O)c1ccc(Cl)cc1	-
COc1ccc(C(=O)C2C(=O)C(=O)N(CCCN(C)C)C2c2ccc(C)cc2)cc1OC (configuration not stated)	-
CC1=NN(c2nc(-c3ccc(Br)cc3)cs2)C(=O)C1N=Nc1nccs1 (configuration not stated)	77.5

Screens from PubChem.
